# Measurements published in the supplement of paper PMC10849652.
# Of roughly 7,900 targets only a part is listed; those with a hit were picked by preference. About 0.6% of all pairs of compound and target were hits. A number with no mark means an inactive call.
# How the values were obtained:
# Assay in all cases: log2 fold change, soluble protein after heating vs DMSO (PISA); higher = thermal stabilisation; K562 cells, 10 uM, 30 min; active = over 0.2 and 3.5 SD of the protein, either way, in both replicates (recomputed)
# ZEB2 = ZEB2 (UniProt O60315)
# In short: (§1)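 For each measurement, 10 μM compound was applied for 30 min to K562 cells at 2×10^6 cells/mL. Aliquots were heated for 3 min across 48°C-58°C, pooled, and extracted in PBS with 0.5% NP-40 at 4°C; the supernatant after 21,000xg for 90 min was soluble protein. This was quantified by TMTpro 16plex LC-MS/MS with channel sums equalised, and thermal stability was reported relative to control samples from duplicates, on a log2 fold-change scale.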
# ZER1 = ZER1 (UniProt Q7Z7L7)
# In short: as §1
# ZFAND5 = ZFAND5 (UniProt O76080)
# In short: as §1
# ZFAND6 = ZFAND6 (UniProt Q6FIF0)
# In short: as §1
# ZFP91 = ZFP91 (UniProt Q96JP5)
# In short: as §1
# ZFPL1 = ZFPL1 (UniProt O95159)
# In short: as §1
# ZMAT2 = ZMAT2 (UniProt Q96NC0)
# In short: as §1
# ZMYM1 = ZMYM1 (UniProt Q5SVZ6)
# In short: as §1
# ZMYM3 = ZMYM3 (UniProt Q14202)
# In short: as §1
# ZNF143 = ZNF143 (UniProt P52747)
# In short: as §1
# ZNF217 = ZNF217 (UniProt O75362)
# In short: as §1
# ZNF239 = ZNF239 (UniProt Q16600)
# In short: as §1
# ZNF277 = ZNF277 (UniProt Q9NRM2)
# In short: as §1
# ZNF579 = ZNF579 (UniProt Q8NAF0)
# In short: as §1
# ZNF580 = ZNF580 (UniProt Q9UK33)
# In short: as §1
# ZNF609 = ZNF609 (UniProt O15014)
# In short: as §1
# ZNF622 = ZNF622 (UniProt Q969S3)
# In short: as §1
# ZRANB2 = ZRANB2 (UniProt O95218)
# In short: as §1
# ZNF511 isoform 1 = ZNF511 isoform 1 (UniProt Q8NB15)
# In short: as §1
# ZNF512 = ZNF512 (UniProt Q96ME7)
# In short: as §1
# Sequence of ZEB2 (O60315 whole entry, looked up): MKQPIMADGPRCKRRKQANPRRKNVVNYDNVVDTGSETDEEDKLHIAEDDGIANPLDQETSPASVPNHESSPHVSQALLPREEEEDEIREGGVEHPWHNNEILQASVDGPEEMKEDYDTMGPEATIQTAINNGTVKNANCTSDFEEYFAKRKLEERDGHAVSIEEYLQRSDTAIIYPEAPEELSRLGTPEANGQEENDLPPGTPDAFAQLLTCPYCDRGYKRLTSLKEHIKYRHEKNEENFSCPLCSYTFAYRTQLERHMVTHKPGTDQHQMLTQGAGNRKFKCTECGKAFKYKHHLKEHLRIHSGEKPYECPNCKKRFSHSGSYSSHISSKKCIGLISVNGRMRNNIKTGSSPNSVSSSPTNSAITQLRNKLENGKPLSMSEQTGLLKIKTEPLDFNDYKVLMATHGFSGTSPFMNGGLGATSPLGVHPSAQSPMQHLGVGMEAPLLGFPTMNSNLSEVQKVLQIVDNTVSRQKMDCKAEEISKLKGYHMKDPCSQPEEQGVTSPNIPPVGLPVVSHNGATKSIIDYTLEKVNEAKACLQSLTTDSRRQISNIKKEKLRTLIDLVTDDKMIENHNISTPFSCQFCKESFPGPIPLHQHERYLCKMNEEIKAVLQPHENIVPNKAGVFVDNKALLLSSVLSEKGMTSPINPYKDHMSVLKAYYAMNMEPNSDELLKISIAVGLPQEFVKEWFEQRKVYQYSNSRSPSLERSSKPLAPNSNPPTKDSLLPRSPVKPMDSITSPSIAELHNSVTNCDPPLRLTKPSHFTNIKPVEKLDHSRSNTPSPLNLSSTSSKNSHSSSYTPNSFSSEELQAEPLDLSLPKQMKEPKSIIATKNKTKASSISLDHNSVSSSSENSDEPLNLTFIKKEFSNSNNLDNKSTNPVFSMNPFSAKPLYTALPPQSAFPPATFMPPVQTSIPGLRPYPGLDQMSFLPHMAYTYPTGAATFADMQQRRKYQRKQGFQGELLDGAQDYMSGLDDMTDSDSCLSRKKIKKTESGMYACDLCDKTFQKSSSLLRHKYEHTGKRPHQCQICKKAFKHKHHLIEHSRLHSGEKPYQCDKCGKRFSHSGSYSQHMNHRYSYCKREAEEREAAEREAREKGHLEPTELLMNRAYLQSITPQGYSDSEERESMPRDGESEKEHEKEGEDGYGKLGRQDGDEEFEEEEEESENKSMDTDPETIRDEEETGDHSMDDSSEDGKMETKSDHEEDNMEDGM
# Sequence of ZNF217 (O75362 whole entry, looked up): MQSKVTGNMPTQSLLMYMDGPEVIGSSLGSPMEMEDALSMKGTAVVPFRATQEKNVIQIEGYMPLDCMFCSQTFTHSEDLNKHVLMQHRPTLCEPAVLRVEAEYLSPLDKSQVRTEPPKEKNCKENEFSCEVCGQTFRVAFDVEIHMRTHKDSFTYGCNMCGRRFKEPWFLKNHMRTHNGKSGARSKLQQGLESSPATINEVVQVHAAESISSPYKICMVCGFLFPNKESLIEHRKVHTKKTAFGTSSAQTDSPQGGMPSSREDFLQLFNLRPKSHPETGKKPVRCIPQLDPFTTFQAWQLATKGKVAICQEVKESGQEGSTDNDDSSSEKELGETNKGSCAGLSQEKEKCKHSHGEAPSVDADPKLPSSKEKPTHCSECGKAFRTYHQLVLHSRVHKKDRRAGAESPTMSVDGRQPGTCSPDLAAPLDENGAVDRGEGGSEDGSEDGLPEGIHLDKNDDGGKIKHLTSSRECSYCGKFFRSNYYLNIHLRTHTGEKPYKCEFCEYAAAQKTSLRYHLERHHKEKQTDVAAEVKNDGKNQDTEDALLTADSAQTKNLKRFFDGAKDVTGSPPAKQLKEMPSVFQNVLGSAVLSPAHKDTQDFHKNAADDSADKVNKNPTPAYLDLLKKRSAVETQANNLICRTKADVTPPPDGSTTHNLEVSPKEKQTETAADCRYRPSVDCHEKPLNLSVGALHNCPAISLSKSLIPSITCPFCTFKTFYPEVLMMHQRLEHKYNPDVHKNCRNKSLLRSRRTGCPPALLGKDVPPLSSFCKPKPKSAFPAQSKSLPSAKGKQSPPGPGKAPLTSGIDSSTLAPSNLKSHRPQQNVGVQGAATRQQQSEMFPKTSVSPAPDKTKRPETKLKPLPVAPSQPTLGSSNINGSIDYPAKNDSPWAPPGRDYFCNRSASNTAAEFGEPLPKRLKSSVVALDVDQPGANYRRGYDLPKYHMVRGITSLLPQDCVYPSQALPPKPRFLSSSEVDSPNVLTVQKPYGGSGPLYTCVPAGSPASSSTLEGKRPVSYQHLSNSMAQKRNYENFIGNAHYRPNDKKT
# Sequence of ZNF512 (Q96ME7 whole entry, looked up): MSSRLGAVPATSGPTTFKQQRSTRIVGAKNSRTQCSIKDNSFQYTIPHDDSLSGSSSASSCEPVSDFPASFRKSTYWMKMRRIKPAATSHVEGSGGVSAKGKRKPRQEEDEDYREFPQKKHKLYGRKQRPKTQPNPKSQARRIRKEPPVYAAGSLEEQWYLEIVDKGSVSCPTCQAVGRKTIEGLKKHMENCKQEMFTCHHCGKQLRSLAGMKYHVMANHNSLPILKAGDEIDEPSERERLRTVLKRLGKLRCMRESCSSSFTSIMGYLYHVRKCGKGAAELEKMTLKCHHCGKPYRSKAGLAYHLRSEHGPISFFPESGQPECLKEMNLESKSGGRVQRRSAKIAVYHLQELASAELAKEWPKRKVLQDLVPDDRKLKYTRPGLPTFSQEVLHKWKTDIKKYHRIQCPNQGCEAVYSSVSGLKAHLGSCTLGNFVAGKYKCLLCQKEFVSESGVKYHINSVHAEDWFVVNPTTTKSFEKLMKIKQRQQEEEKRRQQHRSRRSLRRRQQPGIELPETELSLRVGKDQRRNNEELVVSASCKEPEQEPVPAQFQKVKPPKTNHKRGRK
# Sequence of ZMYM3 (Q14202 whole entry, looked up): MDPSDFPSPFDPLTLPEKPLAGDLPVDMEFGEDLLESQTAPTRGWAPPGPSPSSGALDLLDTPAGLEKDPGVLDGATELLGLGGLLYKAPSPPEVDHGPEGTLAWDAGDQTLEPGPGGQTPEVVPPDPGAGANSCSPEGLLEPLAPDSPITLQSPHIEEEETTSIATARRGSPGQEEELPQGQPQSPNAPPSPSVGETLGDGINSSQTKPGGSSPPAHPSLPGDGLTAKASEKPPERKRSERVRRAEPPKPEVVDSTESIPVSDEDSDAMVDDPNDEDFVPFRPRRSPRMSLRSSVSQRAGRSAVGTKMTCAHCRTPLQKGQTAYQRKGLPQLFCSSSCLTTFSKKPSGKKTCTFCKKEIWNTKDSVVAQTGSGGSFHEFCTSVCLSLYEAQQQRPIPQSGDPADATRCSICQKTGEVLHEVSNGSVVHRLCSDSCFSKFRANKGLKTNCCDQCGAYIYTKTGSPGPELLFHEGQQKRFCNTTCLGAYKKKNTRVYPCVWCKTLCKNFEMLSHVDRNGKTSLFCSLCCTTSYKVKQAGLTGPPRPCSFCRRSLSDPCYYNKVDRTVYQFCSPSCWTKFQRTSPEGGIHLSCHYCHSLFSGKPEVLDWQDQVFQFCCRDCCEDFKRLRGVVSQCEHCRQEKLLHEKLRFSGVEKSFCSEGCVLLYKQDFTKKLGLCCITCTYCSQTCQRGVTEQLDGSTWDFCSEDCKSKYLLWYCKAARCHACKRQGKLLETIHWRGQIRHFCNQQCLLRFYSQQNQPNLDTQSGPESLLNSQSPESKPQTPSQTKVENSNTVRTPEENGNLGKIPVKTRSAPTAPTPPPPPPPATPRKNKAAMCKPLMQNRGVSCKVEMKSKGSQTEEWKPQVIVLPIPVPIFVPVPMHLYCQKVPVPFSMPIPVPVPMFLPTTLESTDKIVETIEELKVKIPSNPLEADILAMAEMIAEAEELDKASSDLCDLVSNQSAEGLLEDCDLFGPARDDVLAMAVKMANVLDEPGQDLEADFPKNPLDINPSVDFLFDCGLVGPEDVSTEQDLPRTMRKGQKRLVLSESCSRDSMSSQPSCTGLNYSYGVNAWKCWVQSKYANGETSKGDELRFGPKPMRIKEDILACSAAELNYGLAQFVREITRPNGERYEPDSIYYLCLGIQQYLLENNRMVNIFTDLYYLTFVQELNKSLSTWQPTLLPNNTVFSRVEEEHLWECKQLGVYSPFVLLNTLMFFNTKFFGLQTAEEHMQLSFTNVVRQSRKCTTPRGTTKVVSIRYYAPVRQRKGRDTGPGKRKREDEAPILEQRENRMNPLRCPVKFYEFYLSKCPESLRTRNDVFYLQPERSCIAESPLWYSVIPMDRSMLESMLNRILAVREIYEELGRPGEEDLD
# Sequence of ZNF277 (Q9NRM2 whole entry, looked up): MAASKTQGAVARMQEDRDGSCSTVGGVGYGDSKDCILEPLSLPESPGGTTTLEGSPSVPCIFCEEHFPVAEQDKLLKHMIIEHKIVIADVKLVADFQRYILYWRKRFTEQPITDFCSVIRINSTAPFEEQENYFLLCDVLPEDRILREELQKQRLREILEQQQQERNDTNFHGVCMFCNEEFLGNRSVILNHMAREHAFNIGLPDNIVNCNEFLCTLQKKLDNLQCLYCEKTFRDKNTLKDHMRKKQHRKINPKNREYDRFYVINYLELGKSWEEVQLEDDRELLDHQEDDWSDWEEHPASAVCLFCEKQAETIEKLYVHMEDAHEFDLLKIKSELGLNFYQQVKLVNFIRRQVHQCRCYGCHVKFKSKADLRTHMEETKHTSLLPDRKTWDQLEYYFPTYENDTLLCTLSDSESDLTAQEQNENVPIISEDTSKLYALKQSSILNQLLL
# Sequence of ZNF511 isoform 1 (Q8NB15 whole entry, looked up, canonical isoform): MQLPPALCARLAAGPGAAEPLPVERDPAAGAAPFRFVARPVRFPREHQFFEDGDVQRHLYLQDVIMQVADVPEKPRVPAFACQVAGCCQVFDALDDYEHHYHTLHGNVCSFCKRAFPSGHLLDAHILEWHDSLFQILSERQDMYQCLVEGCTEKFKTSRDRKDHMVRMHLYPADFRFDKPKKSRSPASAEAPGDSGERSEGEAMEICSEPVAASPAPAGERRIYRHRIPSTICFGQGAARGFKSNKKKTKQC
# Sequence of ZNF580 (Q9UK33 whole entry, looked up): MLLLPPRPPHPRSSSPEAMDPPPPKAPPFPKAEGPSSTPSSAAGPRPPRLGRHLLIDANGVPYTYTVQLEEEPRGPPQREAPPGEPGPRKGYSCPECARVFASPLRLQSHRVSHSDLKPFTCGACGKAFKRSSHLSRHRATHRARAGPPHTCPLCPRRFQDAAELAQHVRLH
SMILES,log2 fold change (ZEB2),log2 fold change (ZER1),log2 fold change (ZFAND5),log2 fold change (ZFAND6),log2 fold change (ZFP91),log2 fold change (ZFPL1),log2 fold change (ZMAT2),log2 fold change (ZMYM1),log2 fold change (ZMYM3),log2 fold change (ZNF143),log2 fold change (ZNF217),log2 fold change (ZNF239),log2 fold change (ZNF277),log2 fold change (ZNF579),log2 fold change (ZNF580),log2 fold change (ZNF609),log2 fold change (ZNF622),log2 fold change (ZRANB2),log2 fold change (ZNF511 isoform 1),log2 fold change (ZNF512)
Cc1cccc(-c2[nH]c(C(C)(C)C)nc2-c2ccc3nccnc3c2)n1,0.031,-0.248,0.007,-0.088,-0.069,0.032,0.088,0.042,-0.038,0.021,0.01,0.013,-0.107,-0.073,-0.183,0.014,0.008,-0.05,–,–
CN1CCN(c2nc(C3=C(c4c[nH]c5ccccc45)C(=O)NC3=O)c3ccccc3n2)CC1 [sotrastaurin],-0.056,0.078,0.11,0.13,0.105,0.003,-0.088,0.027,0.027,-0.031,-0.019,0.144,–,0.014,0.039,0.016,0.018,-0.027,0.001,–
Cn1cc(-c2ccc3c(c2)CCN3C(=O)Cc2cccc(C(F)(F)F)c2)c2c(N)ncnc21,–,-0.021,-0.02,0.067,-0.161,0.049,-0.023,0.07,0.053,-0.129,0.142,0.306,-0.163,0.059,–,-0.041,0.067,-0.013,0.01,-0.86 (active)
Cc1cccc(CC(=O)N2CCc3c2ccc(-c2cn(C)c4ncnc(N)c24)c3F)n1,–,0.369,-0.032,-0.014,-0.037,-0.041,-0.037,-0.036,-0.121,0.027,0.008,0,0.045,-0.101,-0.045,-0.22,-0.019,-0.065,–,–
C[C@@H](Oc1cc(-c2cnn(C3CCNCC3)c2)cnc1N)c1c(Cl)ccc(F)c1Cl [crizotinib],-0.141,0.084,-0.085,-0.041,0,0.107,0.098,-0.017,0.04,-0.06,-0.121,-0.124,-0.181,0.112,0.164,-0.113,-0.029,0.014,–,–
CNCc1ccc(-c2[nH]c3cc(F)cc4c3c2CCNC4=O)cc1 [rucaparib],–,-0.271,-0.012,-0.241 (active),0.113,0.021,-0.206,0.331,0.049,-0.008,-0.025,–,0,0.01,0.136,-0.034,-0.194,-0.034,-0.006,–
CC(=O)c1cnc2ccc(-c3cc(Cl)c(O)c(Cl)c3)nc2c1N[C@H]1CC[C@H](CN(C)C)CC1,–,0.009,-0.025,0.041,0.018,0.023,-0.001,0.055,-0.004,-0.044,-0.125,-0.439,-0.017,-0.187,–,-0.071,0.096,0.017,-0.005,-0.15
Nc1ccccc1NC(=O)c1ccc(CNC(=O)OCc2cccnc2)cc1 [entinostat],-0.03,0.049,-0.031,-0.007,-0.054,-0.03,0.081,-0.012,-0.073,-0.012,0.075,-0.023,–,-0.036,0,-0.061,-0.007,-0.024,-0.078,–
CO[C@H]1C[C@@H]2CC[C@@H](C)[C@@](O)(O2)C(=O)C(=O)N2CCCC[C@H]2C(=O)O[C@H]([C@H](C)C[C@@H]2CC[C@H](n3cnnn3)[C@H](OC)C2)CC(=O)[C@H](C)/C=C(\C)[C@@H](O)[C@@H](OC)C(=O)[C@H](C)C[C@H](C)/C=C/C=C/C=C/1C [zotarolimus],–,-0.035,-0.012,-0.045,-0.028,0.006,-0.034,-0.05,0.093,0.067,-0.007,-0.483,-0.084,0.099,–,-0.008,-0.017,-0.011,0.066,-0.024
NC(=O)Nc1cc(-c2cccc(F)c2)sc1C(=O)N[C@H]1CCCNC1,0.003,-0.046,-0.041,0.12,-0.044,-0.04,0.282 (active),-0.108,-0.042,0.07,0.016,0.015,–,-0.008,0.123,0.061,-0.028,0.076,0.007,–
Cc1cc(Nc2cc(CN3CCOCC3)c3nc(C)c(Cc4ccc(Cl)cc4F)n3n2)n[nH]1 [gandotinib],–,-0.269,0.066,-0.004,0.214,0.011,-0.014,0.305,0.051,0.025,-0.098,-0.267,0.041,0.036,0.041,-0.073,0.075,0.064,–,–
CS(=O)(=O)c1ccc(-c2cnc(N)c(C(=O)Nc3ccccc3)n2)cc1,0.025,0.034,-0.035,-0.036,-0.072,-0.045,-0.127,0.026,0.023,-0.014,-0.037,-0.06,–,0.019,-0.231,0.021,0.066,-0.013,-0.022,–
CN1CCC(CNc2ccc3ncc(-c4cccc(OC(F)(F)F)c4)n3n2)CC1,–,-0.172,-0.068,-0.037,0.171,-0.085,0.008,0.086,0.035,-0.109,-0.081,-0.063,0.077,0.103,0.054,-0.134,0.03,0.01,–,–
c1cn2cc(-c3ccc4cn[nH]c4c3)nc(Nc3ccc(N4CCOCC4)cc3)c2n1 [entospletinib],–,0.036,0.128,0.019,0.011,0.034,-0.116,0.174,-0.043,0.015,0.011,–,0.031,-0.14,0.004,-0.111,0.021,0.037,0.1,–
CS(=O)(=O)N1CCN(Cc2cc3nc(-c4cccc5[nH]ncc45)nc(N4CCOCC4)c3s2)CC1 [pictilisib],–,0.085,0.007,0.063,-0.07,0.173,0.01,-0.018,-0.022,-0.06,-0.038,-0.249,-0.249,0.02,-0.037,0.107,0.144,0.01,–,–
COC(=O)N[C@@H](C)CNc1nccc(-c2cn(C(C)C)nc2-c2cc(Cl)cc(NS(C)(=O)=O)c2F)n1 [encorafenib],–,0.01,-0.047,-0.019,0.038,-0.026,0.106,0.082,-0.032,0.014,-0.054,–,-0.259,-0.187,0.143,-0.082,0.01,-0.066,-0.03,–
